# Source: PubChem BioAssay (EPA / NIEHS)
# Activity calls are given as the source filed them. How the source made its calls: active means hit-call score of the fitted dose curve at least 0.9, where 1 is the maximum; inactive means score below 0.9.
# Key:
# Details in all cases: mRNA level, 48 h; actives raise or lower the signal
# [1] = read-out: Insulin-like growth factor-binding protein 1 (IGFBP1), IGFBP1 (gene 3484); test: LTEA_HepaRG_IGFBP1: Life Technologies and Expression Analysis (LTEA) Assay for Insulin-like growth factor-binding protein 1 (IGFBP1) using HepaRG (AID 2283508)
# Procedure, shortened: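 Thawed HepaRG cells are plated for 48 h, switched to serum-free induction medium, then dosed in duplicate for another 48 h (100 uM top, half-log steps). Lysates in RLT go to qRT-PCR, and gain or loss of signal is fitted relative to vehicle.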
# [2] = read-out: Interleukin 6 (IL6), IL6 (gene 3569); test: LTEA_HepaRG_IL6: Life Technologies and Expression Analysis (LTEA) Assay for Interleukin 6 (IL6) using HepaRG (AID 2283509)
# Procedure, shortened: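 HepaRG cells exposed in duplicate for 48 h to eight half-log concentrations, top 100 uM, in 0.5% DMSO serum-free induction medium. mRNA measured by qRT-PCR, normalized to ACTB, GAPDH and POLR2A. Bidirectional fit versus DMSO.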
# [3] = read-out: Interleukin 6 Receptor (IL6R), IL6R (gene 3570); test: LTEA_HepaRG_IL6R: Life Technologies and Expression Analysis (LTEA) Assay for Interleukin 6 Receptor (IL6R) using HepaRG (AID 2283510);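 on AC50: TaqMan qRT-PCR signal normalized to ACTB GAPDH and POLR2A housekeeping genes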
# Procedure, shortened: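 Differentiated HepaRG cells, plated 48 h, then exposed in duplicate for 48 h in serum-free induction medium to 8 half-log concentrations (top 100 uM, 0.5% DMSO). IL6R mRNA measured by TaqMan qRT-PCR, normalized to ACTB/GAPDH/POLR2A; bidirectional fit vs DMSO.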
# [4] = read-out: Potassium channel subfamily K member 1 (KCNK1), KCNK1 (gene 3775); test: LTEA_HepaRG_KCNK1: Life Technologies and Expression Analysis (LTEA) Assay for Potassium channel subfamily K member 1 (KCNK1) using HepaRG (AID 2283511)
# Procedure, shortened: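 Differentiated HepaRG cells, 48 h exposure in serum-free induction medium with 0.5% DMSO; 8 concentrations, half-log from 100 uM, duplicate. KCNK1 mRNA by qRT-PCR, normalized to ACTB, GAPDH, POLR2A; bidirectional fit vs DMSO.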
# [5] = read-out: Keratin 19 (KRT19), KRT19 (gene 3880); test: LTEA_HepaRG_KRT19: Life Technologies and Expression Analysis (LTEA) Assay for Keratin 19 (KRT19) using HepaRG (AID 2283512)
# Procedure, shortened: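 KRT19 transcript levels, measured by Fluidigm qRT-PCR against three housekeeping genes, are fitted for gain or loss of signal relative to DMSO. Human HepaRG cells receive test chemicals (top 100 uM, half-log steps, 0.5% DMSO) for 48 hours.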
# [6] = read-out: JUN Transcription Factor, JUN (gene 3725); test: LTEA_HepaRG_JUN: Life Technologies and Expression Analysis (LTEA) Assay for JUN Transcription Factor using HepaRG (AID 2283513)
# Procedure, shortened: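 HepaRG cells, 48 h post-plating, exposed 48 h in serum-free induction medium to 8-point half-log series (top 100 uM, 0.5% DMSO), duplicate; mRNA by qRT-PCR (TaqMan, Fluidigm), normalized to ACTB/GAPDH/POLR2A; bidirectional fit vs DMSO.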
# [7] = read-out: Lipase C (LIPC), LIPC (gene 3990); test: LTEA_HepaRG_LIPC: Life Technologies and Expression Analysis (LTEA) Assay for Lipase C (LIPC) using HepaRG (AID 2283514)
# Procedure, shortened: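 HepaRG cells, 48 h after plating, treated in duplicate for 48 h in serum-free induction medium over 8 half-log concentrations from 100 uM, 0.5% DMSO. LIPC mRNA by TaqMan qRT-PCR normalized to ACTB/GAPDH/POLR2A; bidirectional fit versus DMSO.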
# [8] = read-out: Lipoprotein lipase (LPL), LPL (gene 4023); test: LTEA_HepaRG_LPL: Life Technologies and Expression Analysis (LTEA) Assay for Lipoprotein lipase (LPL) using HepaRG (AID 2283515)
# Procedure, shortened: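 Differentiated HepaRG cells, plated 48 h, then exposed 48 h in serum-free induction medium to 8 concentrations (top 100 uM, half-log steps) in 0.5% DMSO, duplicate. LPL mRNA measured by qRT-PCR, normalized to ACTB, GAPDH and POLR2A.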
# [9] = read-out: MicroRNA 122 (MIR122), gene 406906; test: LTEA_HepaRG_MIR122: Life Technologies and Expression Analysis (LTEA) Assay for MicroRNA 122 (MIR122) using HepaRG (AID 2283516); further: the transcript read is the microRNA miR-122
# Procedure, shortened: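 Differentiated human HepaRG cells in serum-free induction medium exposed 48 h to 8 half-log concentrations from 100 uM in 0.5% DMSO, duplicate. MIR122 quantified by Fluidigm TaqMan qRT-PCR, normalised to ACTB, GAPDH, POLR2A; fold change fitted bidirectionally versus DMSO.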
# [10] = read-out: matrix metalloproteinase-10 (MMP10), MMP10 (gene 4319); test: LTEA_HepaRG_MMP10: Life Technologies and Expression Analysis (LTEA) Assay for matrix metalloproteinase-10 (MMP10) using HepaRG (AID 2283517)
# Procedure, shortened: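 Differentiated HepaRG cells in serum-free induction medium exposed 48 h in duplicate to 8-point half-log series up to 100 uM in 0.5% DMSO. mRNA quantified by qRT-PCR, normalised to ACTB, GAPDH, POLR2A; bidirectional fit versus DMSO.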
# MYC, MYC (gene 4609) = test: LTEA_HepaRG_MYC: Life Technologies and Expression Analysis (LTEA) Assay for MYC using HepaRG (AID 2283518)
# Procedure, shortened: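 HepaRG, ~100,000 cells/well, collagen I; 48 h plating; serum-free induction medium; 48 h dosing, duplicate, 100 uM top, half-log, 0.5% DMSO; total RNA → qRT-PCR MYC; gain/loss fit vs DMSO.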
# [11] = read-out: Paternally Expressed 10 (PEG10), PEG10 (gene 23089); test: LTEA_HepaRG_PEG10: Life Technologies and Expression Analysis (LTEA) Assay for Paternally Expressed 10 (PEG10) using HepaRG (AID 2283520)
# Procedure, shortened: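 Differentiated HepaRG cells exposed 48 h in serum-free induction medium to eight half-log concentrations topping at 100 uM, 0.5% DMSO, in duplicate. PEG10 mRNA quantified by TaqMan qRT-PCR, normalized to ACTB, GAPDH and POLR2A; bidirectional fit versus DMSO.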
# [12] = read-out: Protein phosphatase 2A (PPP2R4), PTPA (gene 5524); test: LTEA_HepaRG_PPP2R4: Life Technologies and Expression Analysis (LTEA) Assay for Protein phosphatase 2A (PPP2R4) using HepaRG (AID 2283522)
# Procedure, shortened: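 Differentiated human HepaRG cells in serum-free induction medium were exposed 48 h to 8 concentrations (top 100 µM, half-log steps, duplicate) in 0.5% DMSO. PPP2R4 mRNA was measured by TaqMan qRT-PCR, normalised to ACTB, GAPDH and POLR2A, and fitted bidirectionally versus DMSO.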
# [13] = read-out: Phosphatase and tensin (PTEN), PTEN (gene 5728); test: LTEA_HepaRG_PTEN: Life Technologies and Expression Analysis (LTEA) Assay for Phosphatase and tensin (PTEN) using HepaRG (AID 2283523)
# Procedure, shortened: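 HepaRG cells, 48 h after plating, exposed in duplicate for 48 h in serum-free induction medium to 8 half-log concentrations up to 100 uM (0.5% DMSO). PTEN mRNA by qRT-PCR, normalized to ACTB, GAPDH, POLR2A; bidirectional fit versus DMSO.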
# [14] = read-out: solute carrier (SLC22A1), SLC22A1 (gene 6580); test: LTEA_HepaRG_SLC22A1: Life Technologies and Expression Analysis (LTEA) Assay for solute carrier (SLC22A1) using HepaRG (AID 2283524)
# Procedure, shortened: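 Differentiated human HepaRG cells in serum-free induction medium, exposed 48 h in duplicate to 8-point half-log series from 100 µM top in 0.5% DMSO. SLC22A1 mRNA by TaqMan qRT-PCR normalized to ACTB, GAPDH, POLR2A; bidirectional fit versus DMSO.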
# [15] = read-out: Pyruvate Dehydrogenase Kinase 4 (PDK4), PDK4 (gene 5166); test: LTEA_HepaRG_PDK4: Life Technologies and Expression Analysis (LTEA) Assay for Pyruvate Dehydrogenase Kinase 4 (PDK4) using HepaRG (AID 2283525)
# Procedure, shortened: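 HepaRG cells plated 48 h, then switched to serum-free induction medium and exposed in duplicate for 48 h to 8 half-log concentrations from 100 uM in 0.5% DMSO. PDK4 mRNA measured by qRT-PCR, normalized to ACTB, GAPDH and POLR2A; bidirectional fit versus DMSO.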
# [16] = read-out: NAD(P)H dehydrogenase [quinone] 1 (NQO1), NQO1 (gene 1728); test: LTEA_HepaRG_NQO1: Life Technologies and Expression Analysis (LTEA) Assay for NAD(P)H dehydrogenase [quinone] 1 (NQO1) using HepaRG (AID 2283526)
# Procedure, shortened: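 Differentiated human HepaRG cells in serum-free induction medium, dosed in duplicate for 48 h at 8 half-log concentrations up to 100 uM in 0.5% DMSO. NQO1 mRNA by qRT-PCR normalized to ACTB, GAPDH, POLR2A; bidirectional fit versus DMSO baseline.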
# [17] = read-out: Nuclear factor erythroid 2-related factor 2 (Homo sapiens) (UniProt Q16236); test: LTEA_HepaRG_NFE2L2: Life Technologies and Expression Analysis (LTEA) Assay for Nuclear factor erythroid 2-related factor 2 (NFE2L2) Transcription Factor using HepaRG (AID 2283527);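 on outcome: TaqMan qRT-PCR transcript level normalised to ACTB GAPDH and POLR2A housekeeping genes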
# Procedure, shortened: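 Differentiated human HepaRG cells, serum-free induction medium, exposed 48 h in duplicate to eight half-log concentrations up to 100 uM in 0.5% DMSO. NFE2L2 mRNA by Fluidigm TaqMan qRT-PCR, normalised to ACTB, GAPDH, POLR2A; bidirectional change versus DMSO.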
# [18] = read-out: matrix metalloproteinase-3 (MMP3), MMP3 (gene 4314); test: LTEA_HepaRG_MMP3: Life Technologies and Expression Analysis (LTEA) Assay for matrix metalloproteinase-3 (MMP3) using HepaRG (AID 2283519)
# Procedure, shortened: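 HepaRG cells (~100,000/well) in serum-free induction medium were dosed in duplicate for 48 h with an 8-point half-log series from 100 uM, 0.5% DMSO. MMP3 mRNA was quantified by Fluidigm TaqMan qRT-PCR, normalized to three housekeeping genes.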
# Nuclear factor erythroid 2-related factor 2 (Homo sapiens), sequence (Q16236 whole entry, looked up): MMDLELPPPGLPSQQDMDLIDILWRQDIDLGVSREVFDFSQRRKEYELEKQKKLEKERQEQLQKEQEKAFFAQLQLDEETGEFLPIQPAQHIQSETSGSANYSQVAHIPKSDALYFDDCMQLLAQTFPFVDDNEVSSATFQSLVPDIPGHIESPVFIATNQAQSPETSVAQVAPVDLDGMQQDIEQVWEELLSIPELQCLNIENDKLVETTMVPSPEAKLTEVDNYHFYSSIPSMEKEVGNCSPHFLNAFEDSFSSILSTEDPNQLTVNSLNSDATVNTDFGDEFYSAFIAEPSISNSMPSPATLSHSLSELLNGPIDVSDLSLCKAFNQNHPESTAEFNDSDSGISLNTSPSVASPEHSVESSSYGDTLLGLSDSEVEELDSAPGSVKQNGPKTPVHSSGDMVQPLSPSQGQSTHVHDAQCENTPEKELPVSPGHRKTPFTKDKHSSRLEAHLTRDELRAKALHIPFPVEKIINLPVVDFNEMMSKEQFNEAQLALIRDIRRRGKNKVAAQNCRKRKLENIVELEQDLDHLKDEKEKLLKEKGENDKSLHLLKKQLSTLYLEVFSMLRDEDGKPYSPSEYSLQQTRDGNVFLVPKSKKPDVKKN
structure (smiles),measurement,setting,value
CCCCC(CC)COC(=O)CCCCC(=O)OCc1ccccc1 (stereo not given),outcome,[1],inactive
same,outcome,[2],inactive
same,outcome,[3],inactive
same,outcome,[4],inactive
same,outcome,[5],inactive
same,outcome,[6],inactive
same,outcome,[7],inactive
same,outcome,[8],inactive
same,outcome,[9],inactive
same,outcome,[10],inactive
same,outcome,"MYC, MYC (gene 4609)",inactive
same,outcome,[11],inactive
same,outcome,[12],inactive
same,outcome,[13],inactive
same,outcome,[14],inactive
same,outcome,[15],inactive
same,outcome,[16],inactive
same,outcome,[17],inactive
CC(=O)CC(C)(C)O,outcome,[1],inactive
same,outcome,[2],inactive
same,outcome,[3],inactive
same,outcome,[4],inactive
same,outcome,[5],inactive
same,outcome,[6],inactive
same,outcome,[7],inactive
same,outcome,[8],inactive
same,outcome,[9],inactive
same,outcome,[10],inactive
same,AC50,"MYC, MYC (gene 4609)",0.118 µM (active)
same,outcome,[18],inactive
same,outcome,[11],inactive
same,outcome,[12],inactive
same,outcome,[13],inactive
same,outcome,[14],inactive
same,outcome,[15],inactive
same,outcome,[16],inactive
same,outcome,[17],inactive
CCCCCCCCCCCCc1ccccc1S(=O)(=O)O,AC50,[1],76.8 µM (active)
same,AC50,[2],79.6 µM (active)
same,AC50,[3],83 µM (active)
same,outcome,[4],inactive
same,outcome,[5],inactive
same,AC50,[6],34.7 µM (active)
same,AC50,[7],72 µM (active)
same,AC50,[8],11.7 µM (active)
same,AC50,[9],80.6 µM (active)
same,AC50,[10],82.8 µM (active)
same,AC50,"MYC, MYC (gene 4609)",37.8 µM (active)
same,outcome,[11],inactive
same,AC50,[12],21.2 µM (active)
same,AC50,[13],12 µM (active)
same,AC50,[14],93.2 µM (active)
same,AC50,[15],10.8 µM (active)
same,outcome,[16],inactive
same,AC50,[17],19.9 µM (active)
